HTR5A inv ag: inverse agonist of human HTR5A in OPRM1-OPRD1 counter-screen; 0.083% of 340,000 active; P47898; HTR5A cell line, luminescence, inverse agonism; inhibition, % at 9.3 µM; AID 504634; in the data active means inhibition mostly above about 23%, no sharp cut-off; inactive means mostly below about 18%;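 further: 0% = cells with DMSO and 100% = no-cell wells with DMSO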
OPRM1-OPRD1 ag: agonists of human mu-delta opioid receptor heterodimerization; activation, % at 9.3 µM; 0.3% of 340,000 active; P35372+P41143; cells, OPRM1-OPRD1 heterodimerization, luminescence; in the data active means activation above about 18%;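 further: 0% = vehicle-treated cells and 100% = reference agonist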
OPRM1-OPRD1 inv: inverse agonist of human OPRM1-OPRD1 heterodimerization | cell-based MOR-DOR heterodimer luminescence, inverse agonism | inhibition, % at 9.3 µM | 0.21% of 340,000 active | AID 504357; in the data active means inhibition above about 22%, passing the limit was not always enough;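 further: 0% = cells with DMSO and 100% = wells without cells with DMSO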
HTR2A ag: activates the mouse 5-HT2A serotonin receptor; P35363; CHO-K1 mHTR2A beta-arrestin complementation, luminescence; percent of 30 µM serotonin response; activation, % at 7.6 µM; 0.66% of 360,000 active;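 active means activation above a run cutoff, the mean activation of all tested compounds plus 3 SD, cut at about 14% in these data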;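 further: 0% = plate median of compound wells and 100% = 30 µM serotonin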
Target sequence (P35363 whole entry, looked up): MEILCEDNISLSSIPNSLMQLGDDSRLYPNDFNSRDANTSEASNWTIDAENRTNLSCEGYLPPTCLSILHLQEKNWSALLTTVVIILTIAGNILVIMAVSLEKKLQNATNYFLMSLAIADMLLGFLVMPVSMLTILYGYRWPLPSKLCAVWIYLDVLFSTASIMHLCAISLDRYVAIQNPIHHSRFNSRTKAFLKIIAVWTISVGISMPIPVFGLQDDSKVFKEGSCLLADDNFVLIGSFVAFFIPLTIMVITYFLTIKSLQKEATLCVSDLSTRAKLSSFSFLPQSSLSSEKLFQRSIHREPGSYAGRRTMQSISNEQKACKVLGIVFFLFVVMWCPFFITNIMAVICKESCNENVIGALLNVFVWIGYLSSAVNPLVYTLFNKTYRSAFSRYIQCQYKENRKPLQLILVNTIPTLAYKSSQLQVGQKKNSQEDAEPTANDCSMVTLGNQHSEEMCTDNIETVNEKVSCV
HTR5A ag ctr: counter-screen for OPRM1-OPRD1 agonists: human HTR5A agonism. P47898. HTR5A agonist assay, luminescence, cell-based. activation, % at 9.3 µM. 0.61% of 340,000 active; in the data active means activation mostly above about 9.5%, no sharp cut-off; inactive means mostly below about 7.6%;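 further: 0% = cells with vehicle only and 100% = reference agonist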
OPRM1 ag: activates human mu opioid receptor in HTR2A counterscreen | shares compounds with HTR2A ag | U2OS OPRM1 beta-arrestin PathHunter, luminescence; DMSO 0%, DAMGO 9.3 µM 100% | activation, % at 9.3 µM | 5.3% of 2,300 active;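 active means mean activation above the mean of DMSO-only wells plus 3 SD, cut at about 0.5% in these data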
m5-HT2A ag conf: mouse HTR2A agonism confirmed; CHO-K1 PathHunter beta-arrestin recruitment, luminescence; DMSO 0%, 30 µM serotonin 100%; shares compounds with HTR2A ag; AID 624381; activation, % at 7.6 µM; 19% of 2,300 active;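 active means mean activation across triplicates above the hit threshold derived in the original primary screen, cut at about 15% in these data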
Active calls of the source: *; · = no result given. Only some compounds are listed: those with a hit (about 1.6% of all), similar ones and a draw of the others.

SMILES	HTR5A inv ag	OPRM1-OPRD1 ag	OPRM1-OPRD1 inv	HTR2A ag	HTR5A ag ctr	OPRM1 ag	m5-HT2A ag conf
O=C(O)CCC(=O)N1CCN(c2cccc(Cl)c2)CC1	-5.8	-2.9	17.3	14.1	1.6	·	·
CC1(C)NC(=O)N(CCC(=O)Nc2ccc(C(C)(C)C)cc2)C1=O	·	·	·	3.8	·	·	·
N/C(=N\OC(=O)c1ccc2ccccc2c1)c1ccncc1	-13.6	11.8	-85.0	-4.3	5.1	·	·
COc1ccccc1CNC(=O)COC(=O)CCC(=O)c1cccs1	-12.9	-1.5	7.7	2.4	4.7	·	·
COC1=C/C(=C/c2c(O)c(C#N)c3ccccn23)C=CC1=O	-19.5	-1.4	7.4	20.4*	-3.7	-0.6	-7.5
CCCCN(C(=O)CCC(=O)Nc1cc(C)on1)C(C(=O)NC1CCCC1)c1cccc(OC)c1 (stereo not drawn)	-21.3	0.1	-0.6	14.4*	7.2	-0.6	-5.0
Cc1ccc(C(c2sc3nc(C)nn3c2O)N2CC(C)OC(C)C2)cc1 (stereo not drawn)	12.8	-2.2	12.7	-5.4	4.2	·	·
CCOC(=O)N1C(=O)[C@@](CC)(c2ccccc2)N1C(=O)OCC	5.3	-1.6	8.6	0.2	-1.5	·	·
[N-]=[N+]=NC(c1ccccc1)C(NC(=O)c1cc(C(F)(F)F)cc(C(F)(F)F)c1)c1ccccc1 (stereo not drawn)	·	·	·	7.2	·	·	·
O=C(Cc1ccc(Cl)cc1)Nc1cccnc1Cl	·	·	·	-2.2	·	·	·
CC(=O)NCC1CCCN(Cc2cn(-c3ccccc3)nc2-c2ccc3c(c2)OCO3)C1 (stereo not drawn)	-5.3	-2.2	9.8	-5.4	2.3	·	·
COCCN(Cc1ccccc1)C(=O)c1ccc(C(=O)c2ccccc2)cc1	7.4	2.3	-10.1	22.3*	-3.0	-0.2	-2.0
CC(=O)c1cccc(NC(=S)N2c3ccccc3CC2C)c1 (stereo not drawn)	-4.0	-4.4	21.9	-4.1	3.7	·	·
C[C@@H]1c2ccccc2N2C[C@H](Cc3ccc(C(=O)c4ccccc4)cc3)C[C@@H]12	·	·	·	15.8*	·	-0.1	-4.9
CC(Sc1ccc(Cl)cc1)C(=O)NCc1ccc2c(c1)OCO2 (stereo not drawn)	-1.6	0.1	-0.5	22.2*	0.4	-0.6	1.6
OCCNc1nc2ccccc2nc1NCCO	-30.7	-1.4	7.0	23.2*	-0.5	-0.4	1.4
CC(C)C[C@H](NC(=O)c1[nH]cnc1C(=O)Nc1ccccc1)C(=O)OC(C)(C)C	11.2	5.1	-29.7	16.4*	-0.9	-0.3	-6.0
CCC(C)n1c(SCC(=O)NCc2ccco2)nnc1-c1cccc(S(=O)(=O)N2CCOCC2)c1 (stereo not drawn)	-1.4	-1.5	7.7	15.0*	0.5	-0.6	-0.8
COC(=O)[C@]12CCCCC=C1N(Cc1ccccc1)C(=O)[C@H](CC(=O)NCCCCc1ccccc1)C2	·	·	·	0.5	·	·	·
CC(C)(C)C1CCC(OCC(O)CN2CCN(c3ccccn3)CC2)CC1 (stereo not drawn)	-2.4	9.8	-46.4	17.9*	0.9	0.1	93.9*
CCC(C)Nc1nc(-c2cccc(OC)c2O)nc2ccccc12 (stereo not drawn)	-12.6	5.1	-27.5	59.2*	3.6	-0.2	33.5*
Cc1ccc(Oc2ccc(NS(=O)(=O)c3cccc(C(=O)O)c3)cc2)cc1	-13.8	-0.8	4.0	15.4*	3.5	-0.4	-1.9
O=C(NCc1ccncc1)c1ccc(S(=O)(=O)Nc2ccccc2)cc1	9.8	-0.1	0.7	14.6*	-4.0	-0.5	-5.0
O=C(COC(=O)c1cc([N+](=O)[O-])ccc1N1CCOCC1)NC1CCCCC1	0.4	-0.9	6.1	2.8	-0.1	·	·
O=C(NC1CCCCC1)N1CCN(c2ccccc2Cl)CC1	-6.6	-2.4	8.0	-8.2	-3.3	·	·
O=C(Nc1ccccc1)Nc1ccc2ccccc2n1	-3.8	4.8	-21.5	15.8*	1.1	-0.1	-3.8
COc1ccccc1CNC(=O)CN(c1ccc(C)cc1)S(=O)(=O)c1c(C)noc1C	2.3	-2.7	14.1	17.2*	-0.6	-0.6	-4.9
COC(=O)CCC/C=C1/SCC(NC(=O)c2ccccc2)C1O (stereo not drawn)	-8.1	-2.2	11.2	0.9	5.6	·	·

From PubChem
